# Measurements published in PubChem BioAssay (NCATS).
# Results filed as inconclusive are left out. A call without a number means that no potency is given here. Calls of active or inactive are those of the source. The call rests on the fitted dose curve; in most records, active means well fitted curve in the direction sought with a large enough effect; inconclusive means small, poorly fitted or top-dose-only effect, or another doubt; inactive means no such curve, though single readings can be large; an effect the other way counts as inactive or inconclusive.
# Columns and labels:
# [1] = biological target: Arylsulfatase A (Homo sapiens) (UniProt P15289); test: qHTS screen for enhancers of Arylsulfatase A (ASA1): LOPAC Validation Assay (AID 720538); conditions: ASA enzyme activity, LOPAC qHTS enhancer assay; series mostly up to 57.5 µM; further: potency means the concentration at half of the fitted maximal effect
# Sequence of Arylsulfatase A (Homo sapiens) (P15289 whole entry, looked up): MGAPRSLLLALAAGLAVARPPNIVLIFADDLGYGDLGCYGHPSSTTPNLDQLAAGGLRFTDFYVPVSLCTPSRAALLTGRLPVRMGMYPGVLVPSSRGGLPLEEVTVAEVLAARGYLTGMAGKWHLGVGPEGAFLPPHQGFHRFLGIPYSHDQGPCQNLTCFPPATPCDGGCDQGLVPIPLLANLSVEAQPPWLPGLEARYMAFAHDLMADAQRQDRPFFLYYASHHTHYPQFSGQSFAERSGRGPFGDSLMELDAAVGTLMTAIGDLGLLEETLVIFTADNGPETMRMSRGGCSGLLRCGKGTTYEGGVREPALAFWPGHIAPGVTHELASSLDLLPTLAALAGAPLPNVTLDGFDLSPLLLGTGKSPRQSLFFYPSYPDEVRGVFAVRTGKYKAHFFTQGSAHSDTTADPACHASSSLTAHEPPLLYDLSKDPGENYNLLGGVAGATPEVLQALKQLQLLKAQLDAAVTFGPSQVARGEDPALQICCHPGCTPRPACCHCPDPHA
# Summary of the method: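 Enhancer assay in patient-derived MLD fibroblasts carrying ASA-I179S: 48 h compound exposure at 37 C, then 14 h room-temperature pNCS turnover (0.5 mM final) in lysis buffer. Read by fluorescence at 525/598 nm after NaOH stop.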
# [2] = qHTS for compounds that reverse cellular toxicity of Amyloid beta (A-beta) peptide in yeast: LOPAC Validation Assay (AID 720559); conditions: yeast expressing A-beta; series mostly up to 46.1 µM
# Summary of the method: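 Rescue of A-beta toxicity was scored as yeast growth by 600 nm absorbance after 48 hr at 30 C with compound. Normalization used DMSO (negative) and equimolar ferric chloride plus clioquinol (positive).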
# [3] = qHTS for Activators of Parkin Expression: LOPAC Validation Assay (NLuc Reporter) (AID 720572); conditions: Parkin promoter NanoLuc reporter cells, luminescence; series mostly up to 46.1 µM
# Summary of the method: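 Neuronal line stably carrying a FLuc/NLuc coincidence reporter under the Parkin promoter, seeded 24 h, then dosed in 7-point series for 24 h at 37 C. NLuc luminescence read after FLuc; normalized to DMSO and positive control (100%).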
# [4] = qHTS for Activators of Parkin Expression: LOPAC Validation Assay (FLuc Reporter) (AID 720573); conditions: Cell line, PRKN promoter firefly luciferase reporter; series mostly up to 46.1 µM
# Summary of the method: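 FLuc signal from Parkin-promoter coincidence reporter neuronal cells, normalized to DMSO and positive control (100%). Cells (1,500/well) pre-incubated 24 h, then exposed to LOPAC compounds in 7-point dose response for 24 h at 37 C, 5% CO2.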
SMILES,Potency [1],outcome [2],Potency [3],Potency [4]
CCCCCC[C@@H]([C@@H](C)O)n1cnc2c(N)ncnc21,inactive,inactive,inactive,inactive
CCCn1c(=O)c(C)cn2nc(N)nc12,inactive,inactive,inactive,inactive
CC(N)(Cc1ccc(O)c(O)c1)C(=O)O (stereo not given),inactive,inactive,inactive,inactive
Cc1cccc(C)c1OCC(N)C(C)C (stereo not given),inactive,inactive,inactive,inactive
C=CCn1c(=O)c2c(nc(-c3ccc(S(=O)(=O)O)cc3)n2C)n(C)c1=O,inactive,inactive,inactive,inactive
N#C/C(=C\c1ccc(O)c(O)c1)C(=O)NCCCNC(=O)/C(C#N)=C/c1ccc(O)c(O)c1,inactive,inactive,inactive,inactive
Nc1ncnc2c1ncn2C1CCCO1 (stereo not given),2690 nM (active),inactive,inactive,inactive
Cn1c(=O)c2[nH]c(C3CCCC3)nc2n(C)c1=O,inactive,inactive,inactive,inactive
O=C(O)/C=C/c1ccc(O)c(O)c1,inactive,inactive,inactive,inactive
CCCCCCC/C=C\CCCCCCCCC(=O)O,inactive,inactive,inactive,inactive
O=C(c1ccc2c(c1)OCCO2)N1CCCCC1,inactive,inactive,inactive,inactive
N=C(N)SCCN,inactive,inactive,inactive,inactive
NC1CCN(O)C1=O (stereo not given),inactive,inactive,inactive,inactive
N[C@@H](CCCC(=O)O)C(=O)O,inactive,inactive,inactive,inactive
C=C1C[C@@]23CC[C@H]4[C@@](C)(CCC[C@@]4(C)C(=O)O)[C@@H]2CC[C@]1(O)C3,inactive,inactive,inactive,inactive
O=C(O)C1=CCCNC1,inactive,inactive,inactive,inactive
CCn1c(=O)[nH]c2cc(Cl)c(Cl)cc21,inactive,inactive,inactive,inactive
N[C@H](C(=O)O)[C@H]1C[C@@H]1C(=O)O,inactive,inactive,inactive,inactive
CC(N)=NCCCC[C@@H](N)C(=O)O,inactive,inactive,inactive,inactive
CC1CCN(CC[C@H]2CCCN2S(=O)(=O)c2cccc(O)c2)CC1,inactive,inactive,inactive,inactive
Cc1cc2c(cc1Cl)N(C(=O)Nc1ccnc3ccccc13)CC2,inactive,inactive,inactive,inactive
Cn1cc(C(F)(F)F)nc1-c1ccc(OCC(O)CNCCOc2ccc(O)c(C(N)=O)c2)cc1 (stereo not given),inactive,inactive,inactive,inactive
N=S(=O)(O)Cc1noc2ccccc12,inactive,inactive,inactive,inactive

SMILES,Potency [1],outcome [2],Potency [3],Potency [4]
[N-]=[N+]=Nc1ccc(C(=O)CSC[C@H](NC(=O)CC[C@H](N)C(=O)O)C(=O)NCC(=O)O)cc1,inactive,inactive,inactive,inactive
CC(=O)NCCc1c[nH]c2ccc(O)cc12,inactive,inactive,inactive,inactive
C[C@@H](NCCc1ccc(O)cc1)[C@@H](O)c1ccc(O)cc1,inactive,inactive,inactive,inactive
NC(=O)c1cc[n+](CC2=C(C(=O)O)N3C(=O)[C@@H](NC(=O)[C@@H](c4ccccc4)S(=O)(=O)[O-])[C@H]3SC2)cc1,inactive,inactive,inactive,inactive
NOCC(=O)O,inactive,inactive,inactive,inactive
O=C(O)C1CN(CCCP(=O)(O)O)CCN1 (stereo not given),inactive,inactive,inactive,inactive
CCCCCCCCCCCCCCCCCCOC[C@H](COP(=O)([O-])OCC[N+](C)(C)C)OC,inactive,inactive,inactive,inactive
O=C(O)c1cc(=O)cc(C(=O)O)[nH]1,inactive,inactive,inactive,inactive
CCCCOc1cc(CC2CNC(=O)N2)ccc1OC (stereo not given),inactive,inactive,inactive,inactive
O=c1[nH]ccc2c(O)cccc12,inactive,inactive,inactive,inactive
NCCCCN=C(N)N,inactive,inactive,inactive,inactive
OC[C@H]1O[C@H](n2cnc3c(N[C@H]4CCC[C@@H]4O)ncnc32)[C@H](O)[C@@H]1O,inactive,inactive,inactive,inactive
Oc1ccc(Cn2cc[nH]c2=S)cc1,inactive,inactive,inactive,inactive
OC[C@H]1NC[C@@H](O)[C@@H]1O,inactive,inactive,inactive,inactive
N=C(N)c1ccc(N)cc1,inactive,inactive,inactive,inactive
Cc1nc2n(c(=O)c1CCN1CCC(c3noc4cc(F)ccc34)CC1)CCCC2O (stereo not given),inactive,inactive,inactive,inactive
O=C(O)C1=CCNCC1,inactive,inactive,inactive,inactive
Oc1cc2c(cc1O)C(c1ccccc1)CNCC2 (stereo not given),inactive,inactive,inactive,inactive
NC(C(=O)N[C@@H]1C(=O)N2C(C(=O)O)=C(Cl)CS[C@H]12)c1ccccc1 (stereo not given in full),inactive,inactive,inactive,inactive
O=c1ccc2c(OCCCCc3ccccc3)c3ccoc3cc2o1,inactive,inactive,inactive,inactive
CC(C)C[C@H](NC(=O)C1OC1C(=O)O)C(=O)NCCCCN=C(N)N (stereo not given in full),inactive,inactive,inactive,inactive
OCC1NCC(O)C(O)C1O (stereo not given),inactive,inactive,inactive,inactive
